Shown are actives, neighbours in structure and some others; about 3.7% of the full set was active somewhere.
tim10-1 inh: growth inhibitors of tim10-1 mutant yeast; S. cerevisiae tim10-1 ts strain growth, BacTiter-Glo, 24 h; inhibition, % at 20 µM; hit rate 2.2% among 330,000;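 active = inhibition of at least 40%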;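 note: mutant grown at 25 °C; 0% = DMSO wells with yeast and 100% = wells holding no yeast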
NALP3 yeast inh: blocks the NALP3 inflammasome reconstituted in yeast | Yeast reconstituted NLRP3/ASC/caspase-1, beta-gal luminescence, 24 h | inhibition, % at 10 µM | hit rate 0.39% among 330,000 | AID 2825;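 active = inhibition of 50% or more; inactive = inhibition below 50%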;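 note: plate controls were induced DMSO wells for no effect and uninduced yeast grown without galactose for full effect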
PfHsp90 yeast 2: inhibits growth of yeast expressing Plasmodium falciparum Hsp90. hit rate 0.32% among 310,000. S. cerevisiae expressing PfHsp90, BacTiter-Glo ATP, 48 h; yeast lacking PDR1 and PDR3 efflux regulators. inhibition, % at 9.4 µM;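 active = every replicate shows inhibition above about 80%, whatever the replicate mean, limit read from the data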;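 note: 0% = DMSO neutral controls and 100% = 20 µM radicicol positive controls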
TIM10 inh: inhibits growth of TIM10 yeast strain; hit rate 1.4% among 330,000; S. cerevisiae TIM10 strain growth, BacTiter-Glo luminescence, 24 h; inhibition, % at 10 µM;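 active = inhibition of 40% or more at the single tested concentration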;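 note: wild-type TIM10 isogenic control strain grown at permissive 25 °C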
tim23-1 inh: tim23-1 yeast growth inhibition; inhibition, % at 20 µM; hit rate 1.3% among 330,000; S. cerevisiae tim23-1 growth, BacTiter-Glo luminescence, 24 h;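 active = growth inhibition of the mutant yeast at or above 50%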;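 note: temperature-sensitive mutant grown at 25 °C; plate controls were DMSO-treated mutant yeast for no effect and medium wells lacking yeast for full effect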
tim10-1 conf: tim10-1 yeast growth inhibition, confirmed | hit rate 56% among 7,400 | inhibition, % at 20 µM | S. cerevisiae tim10-1 ts strain growth, BacTiter-Glo, 24 h | shares compounds with tim10-1 inh;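 active = inhibition of yeast growth at or above a set limit in either of two repeat tests at 20 µM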;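 note: tim10-1 mutant grown at permissive 25 °C to find synthetic lethal compounds; 0% = DMSO yeast wells and 100% = medium wells without yeast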
Active calls of the source: *; · = no result shown.

SMILES	tim10-1 inh	NALP3 yeast inh	PfHsp90 yeast 2	TIM10 inh	tim23-1 inh	tim10-1 conf
N/C(=N\OC(=O)C(c1ccccc1)c1ccccc1)c1cccnc1	41.2*	4.3	-6.6	-7.9	18.7	8.2
COCCCNc1c2c3c(cccc3[nH]c1=O)C(=O)c1ccccc1-2	40.5*	-2.7	20.6	31.0	15.7	22.9
O=C(CCNC(=O)C1CCN(S(=O)(=O)c2ccc(F)cc2)CC1)Nc1ccccc1	8.6	-8.6	3.6	-0.4	4.4	·
O=C(CSc1nncs1)Nc1nccs1	-0.1	13.1	-2.3	-5.3	-5.5	·
COc1ccc(-n2c(N)cc(=O)nc2SCC(=O)NC2CCCCC2)cc1	·	·	14.4	·	·	·
NC(=O)NC(=O)c1nccnc1C(=O)O	20.2	10.0	1.3	3.0	16.2	·
COc1cc(SC)ccc1C(=O)Nc1ccc2ncccc2c1	-42.0	45.5	-2.5	0.9	47.5	·
O=C(NC(=S)Nc1ccccc1N1CCCC1)c1ccc(F)cc1	41.3*	-26.7	4.9	13.9	11.6	28.4
CC(C)(C)C(=O)Nc1cccc(-c2nc3ccccc3c(=O)o2)c1	40.2*	22.1	-4.9	25.1	37.4	48.4*
Cc1cc(C)cc(NC(=O)c2cc(S(=O)(=O)NCc3ccco3)ccc2F)c1	46.0*	9.1	-14.9	38.7	41.3	40.1*
CCCC(=O)Nc1cc(C)c2c(=O)oc3ccccc3c2n1	20.5	38.9	-23.7	-3.6	26.5	·
N#C/C(=C\c1cccc(O)c1)C(=O)Nc1ccc2c(c1)OCCO2	19.7	14.3	-14.3	38.1	37.7	·
COc1cc(/C=C2\SC(=S)N(NS(=O)(=O)c3ccc(C)cc3)C2=O)cc(OC)c1OC	9.5	11.7	-31.6	11.7	27.3	·
CCn1nccc1C(=O)Nc1cc(Cl)cc(Cl)c1	40.7*	32.2	14.0	34.8	41.4	24.5
O=C(/C=C/c1cccc(Br)c1)N1CCN(c2ccccn2)CC1	41.6*	13.8	-7.7	-22.0	32.8	23.9
CCOC(=O)Nc1nc(-c2ccccc2)c(C(=O)c2ccccc2)s1	40.2*	10.1	12.8	37.7	40.0	29.0
COc1ccc(NC(=O)c2ccccc2Oc2ccccc2)c(OC)c1	3.8	22.9	-2.0	-20.0	28.8	·
CCn1c(=O)[nH]c2cc(C(=O)Nc3cc(C)cc(C)c3)ccc2c1=O	-21.7	1.7	8.9	-18.0	-3.1	·
Oc1cccc(Oc2ncc(C(F)(F)F)cc2Cl)c1	48.7*	1.0	-20.8	23.6	13.5	40.5*
Cc1cccc(CSC(Nc2ccc(F)cc2)=C(C#N)C#N)c1	43.6*	11.6	-0.5	24.0	25.4	28.1
Cc1cc(C)c2nc(N(CCN(C)C)C(=O)c3ccc(S(=O)(=O)N(C)CC4CCCO4)cc3)sc2c1 (stereo not given)	42.1*	7.5	-27.5	14.9	21.6	3.1
CCOC(=O)N1CCN(C(=O)c2ccc3c(=O)n(CCc4ccccc4)c(=O)[nH]c3c2)CC1	14.5	-0.8	-20.7	-15.4	7.7	·
CCN(CC)C(=O)Cn1nc(-c2ccc(Cl)cc2)c2ccccc2c1=O	27.0	-4.0	-1.7	9.7	17.9	·
CCOCCc1nnc(NC(=O)C2CC(=O)N(CCc3ccc(F)cc3)C2)s1 (stereo not given)	6.6	8.0	-3.8	2.4	-0.1	·
COc1cccc(/C=C/c2nc(C#N)c(NCC(C)C)o2)c1	-0.5	32.2	-6.4	13.6	38.0	·
SMILES	tim10-1 inh	NALP3 yeast inh	PfHsp90 yeast 2	TIM10 inh	tim23-1 inh	tim10-1 conf
Cc1[nH]c(-c2ccc(F)cc2)cc1C(=O)N1CCN(c2ccccc2F)CC1	47.5*	-13.8	12.1	14.9	49.2	40.2*
CN(C)C(=O)CCc1ccc2c3c([nH]c2c1)[C@]1(CCc2ccccc2)[C@@H](C(=O)N2CCCCC2)C[C@H](CC(=O)NCCc2ccccn2)C(=O)N1CC3	14.2	·	-7.9	-2.0	30.0	·
Cc1ccc(C)c(OCCC(=O)OCC(=O)N2CCN(S(=O)(=O)c3ccc(Cl)cc3)CC2)c1	44.8*	31.5	10.6	32.6	27.8	29.4*
CCOC(=O)C1(CCCc2ccccc2)CCN(C2CCSCC2)CC1	·	·	-9.7	·	·	·
N/C(=N\OC(=O)c1ccc(Cl)cc1)c1cccnc1	65.1*	5.7	16.6	32.8	49.7	61.8*
CN(C(=O)Cn1cccc1C1=NC(c2ccccc2)CO1)c1ccccc1 (stereo not given)	41.6*	-9.3	0.0	20.9	29.9	17.8
CC(C)(C)NS(=O)(=O)c1ccc(Oc2ncc(C(F)(F)F)cc2Cl)cc1	40.7*	-9.6	-34.8	30.2	33.6	38.2*
O=C(Nc1ccccc1)OCC1COC(c2ccccc2)(c2ccccc2)O1 (stereo not given)	·	·	3.3	·	·	·
Cc1ccc(O)c(N/C=C/C(=O)c2ccc(F)cc2)c1	-0.8	30.6	-2.0	5.7	19.6	·
Cc1ccc2c(CC(=O)O)coc2c1C	41.1*	3.2	26.2	-13.2	24.1	17.1
COc1cc([N+](=O)[O-])ccc1NC(=S)Nn1cnnc1	7.1	16.0	16.4	-4.5	4.4	·
CCCN(CC(=O)Nc1ccccc1C)C(=O)CCl	40.8*	-12.5	-7.3	34.7	31.4	23.4
S=c1[nH]nc(-c2cc(-c3ccccc3)n[nH]2)n1/N=C/C(Br)=C/c1ccccc1	46.9*	31.5	·	14.0	49.6	42.7*
CSc1cccc(NC(=O)/C=C/c2ccc(Cl)cc2)c1	-5.1	34.1	26.2	16.8	8.0	·
CCOC(=O)c1ccc(N2C(=O)CC(N3CCC(Nc4ccc(F)cc4)CC3)C2=O)cc1 (stereo not given)	56.6*	32.1	128.3*	35.0	15.2	50.3*
O=C(NC1CC2CCCC(C1)N2C(=O)Nc1ccccc1F)C1CC1 (stereo not given)	1.9	6.0	20.3	11.4	-3.4	·
COC(=O)CS(=O)(=O)c1nnc([C@H](Cc2ccccc2)NC(=O)OC(C)(C)C)o1	43.7*	13.4	-33.5	18.4	23.2	37.7*
CC(C)(C)NC(=S)N/N=C/c1c(Cl)cccc1Cl	40.5*	16.9	0.2	36.9	32.5	20.8
CCOC(=O)Cc1csc2nc3sc(C)c(C)c3c(=O)n12	43.2*	-0.9	-107.5	-6.3	17.1	12.8
COc1ccc(OC)c(C(C)NC(=O)Nc2cccc(C(C)=O)c2)c1 (stereo not given)	2.9	-3.4	1.5	2.9	-0.2	·
S=C(Nc1ccccn1)Nc1ccccc1Cl	5.9	48.7	-15.9	26.8	28.4	·
COc1ccc(-n2cc3c(-c4cccc(Br)c4)nnc(C)c3n2)cc1	46.2*	28.2	-5.4	26.2	48.4	30.5
Cc1nc([N+](=O)[O-])c(Br)n1CC(=O)c1ccc(Cl)cc1	43.4*	11.4	·	38.7	30.8	38.0*
Cc1nn(-c2ccc(F)cc2F)c2c1-c1nc(N3CCCC3)ncc1CC2	45.4*	8.7	-13.7	35.5	27.8	20.0
O=c1cc(-c2cccs2)oc2ccc(Cl)cc12	25.4	28.0	-28.1	6.4	34.0	·

Screening data as filed in PubChem.
